Source: PubChem BioAssay AID493027 (The Scripps Research Institute Molecular Screening Center, 2011)
Hit rate of the full screen: of about 2,000 compounds, about 45 (2%) were called active. This excerpt belongs to a sample that is enriched for actives. Unmarked numbers belong to inactive results.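 Rule for the calls: active = inhibition above the screen-wide mean inhibition plus 3 SD (cut at about 44% in these data); inactive = the rest.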

molecular target: Perilipin-1 (Homo sapiens) + 1-acylglycerol-3-phosphate O-acyltransferase ABHD5 (Homo sapiens) (UniProt O60240+Q8WTS1); assay: blockers of ABHD5 binding to perilipin-1 – cell lysate, split luciferase complementation, luminescence, NIH validation set, pilot screen (AID 493027);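 note: 0% = DMSO wells with the 100% control not disclosed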; conditions: split G. princeps luciferase complementation, 4 h; at 7.9 µM, hits give high values
Sequence (O60240 whole entry, looked up): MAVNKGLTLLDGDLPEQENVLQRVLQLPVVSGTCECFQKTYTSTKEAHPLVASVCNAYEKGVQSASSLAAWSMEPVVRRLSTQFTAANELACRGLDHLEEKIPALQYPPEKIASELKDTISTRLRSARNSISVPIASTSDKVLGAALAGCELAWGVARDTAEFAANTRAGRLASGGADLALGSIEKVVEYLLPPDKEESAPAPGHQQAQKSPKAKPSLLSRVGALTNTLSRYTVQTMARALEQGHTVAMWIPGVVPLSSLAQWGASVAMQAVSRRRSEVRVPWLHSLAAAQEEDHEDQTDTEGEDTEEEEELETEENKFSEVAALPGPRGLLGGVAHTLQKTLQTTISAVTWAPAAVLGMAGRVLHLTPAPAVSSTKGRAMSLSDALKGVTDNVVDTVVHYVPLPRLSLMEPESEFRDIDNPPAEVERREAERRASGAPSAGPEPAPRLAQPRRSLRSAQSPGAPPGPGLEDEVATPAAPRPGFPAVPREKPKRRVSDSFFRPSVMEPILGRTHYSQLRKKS
Sequence (Q8WTS1 whole entry, looked up): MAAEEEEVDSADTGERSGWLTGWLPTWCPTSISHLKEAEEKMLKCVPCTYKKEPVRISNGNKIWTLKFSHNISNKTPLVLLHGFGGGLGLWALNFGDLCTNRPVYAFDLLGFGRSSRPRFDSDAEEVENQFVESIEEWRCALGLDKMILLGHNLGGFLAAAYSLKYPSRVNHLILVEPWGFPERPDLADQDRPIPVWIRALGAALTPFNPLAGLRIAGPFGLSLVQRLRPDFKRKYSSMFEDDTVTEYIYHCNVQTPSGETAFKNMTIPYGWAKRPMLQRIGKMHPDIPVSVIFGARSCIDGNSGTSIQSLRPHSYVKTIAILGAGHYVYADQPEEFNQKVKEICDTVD

Which inhibition does the source give for `CCc1cc2c(=O)c(-c3nc(C)cs3)coc2cc1OC(C)C(=O)NCCO` (stereo not drawn) here?
The inhibition was -3.43%.

Which inhibition does the source give for `CCOc1cc2c3c(c1)C(C)=CC(C)(C)N3C(=O)C2=O` here?
The inhibition was 43.5% (active).

`COc1cc(=O)n(C)c2ccccc12` was tested. Which inhibition did it give?
The inhibition was -0.74%.

For `COc1ccc(C(=O)Nc2ccc(OC)c([N+](=O)[O-])c2)cc1Br`, which inhibition is on record?
The inhibition was 0.74%.

How did the inhibition turn out when `O=C1c2ccccc2C2(c3ccccc3)NCCN12` (stereo not drawn) was run?
Its inhibition is 0.96%.

How did the inhibition turn out when `O=C(O)c1cc(-c2ccccc2)nc2ccccc12` was run?
Its inhibition is -6.78%.

Which inhibition does the source give for `O=C(O)CCSc1nc2ccccc2s1` here?
Its inhibition is 0.7%.

Which inhibition does the source give for `CC(=O)c1cccc(NC(=O)N[C@@H](CC(C)C)C(=O)O)c1` here?
The inhibition was -3.15%.

For `OCCC1CN(Cc2nc(-c3ccccc3)cs2)CCN1Cc1ccc(F)cc1` (stereo not drawn), which inhibition is on record?
The inhibition was -1.6%.

With `CC(C)[N+]1(C)[C@@H]2CC[C@H]1CC(OC(=O)C(CO)c1ccccc1)C2` (stereo partly drawn) as the compound, how does the inhibition read?
Its inhibition is -5.55%.

`CCc1oc2ccccc2c1C(=O)c1cc(Br)c(O)c(Br)c1` was tested. Which inhibition did it give?
The inhibition was 57.3% (active).

How did the inhibition turn out when `CCNC1=C(Cl)C(=O)c2ccccc2C1=O` was run?
Its inhibition is -12.7%.

How did the inhibition turn out when `CCC1(c2ccccc2)NC(=S)N(c2ccc(C)c(C)c2)N1` (stereo not drawn) was run?
Its inhibition is -0.55%.

With `COc1ccc(C(=O)/C=C/c2ccc(OC(=O)c3cc(OC)c(OC)c(OC)c3)cc2)cc1` as the compound, how does the inhibition read?
The inhibition was 26.9%.

Which inhibition does the source give for `COc1ccc(-c2nc3c(=O)n(C)c(=O)[nH]c3n2CCc2ccccc2)cc1` here?
The inhibition was -1.13%.

With `COc1cc(/C=C/C(=O)O)cc(S(=O)(=O)NCCCO)c1OC` as the compound, how does the inhibition read?
Its inhibition is -7.07%.

For `CC(=O)N[C@@H](CS)C(=O)O`, which inhibition is on record?
The inhibition was -18.8%.

With `COc1ccccc1NC(=O)C12CCC(C)(C(=O)C1)C2(C)C` (stereo not drawn) as the compound, how does the inhibition read?
Its inhibition is -0.67%.

`CCCCC/C=C\C[C@H](O)/C=C/c1cccc(C[C@H](O)CCCCO)n1` was tested. Which inhibition did it give?
The inhibition was 57.6% (active).

For `Cc1nc(C(=O)Nc2ccccc2Cl)cc2c1[nH]c1ccccc12`, which inhibition is on record?
The inhibition was -0.62%.

With `O=C(OCCN1CCCC1)C1(c2ccccc2)CCCC1` as the compound, how does the inhibition read?
Its inhibition is -8.49%.

With `CC(=O)c1c(C)c(C)c2n1CCn1c(C)ccc1-2` as the compound, how does the inhibition read?
Its inhibition is 5.75%.

How did the inhibition turn out when `CC[n+]1c(C)sc2cc(C)ccc21` was run?
The inhibition was 0.88%.

`O=c1c(-c2ccc3c(c2)OCCO3)coc2cc(OC3OC(CO)C(O)C(O)C3O)ccc12` (stereo not drawn) was tested. Which inhibition did it give?
Its inhibition is -4.41%.

Which inhibition does the source give for `Cc1ccc(S(=O)(=O)N[C@@H](Cc2ccccc2)C(=O)CCl)cc1` here?
Its inhibition is 82.3% (active).

With `O=C(N1CCCCC1)C1(c2ccccc2)CCOCC1` as the compound, how does the inhibition read?
Its inhibition is -5.12%.

`Cc1ccc(NCCC(=O)c2ccccc2)cc1Cl` was tested. Which inhibition did it give?
The inhibition was -2.97%.

`O=C(/C=C/c1ccc2c(c1)OCCCO2)c1ccc2ccccc2c1O` was tested. Which inhibition did it give?
The inhibition was 17.8%.

`O=C1C(Cc2ccccc2)NC(=S)N1c1ccccc1` (stereo not drawn) was tested. Which inhibition did it give?
The inhibition was -13.4%.

For `O=C(/C=C/c1ccco1)N1CCN(c2ccccc2)CC1`, which inhibition is on record?
Its inhibition is 4.55%.

`S=C(NCc1ccccc1)NCc1cccc(CNC(=S)NCc2ccccc2)c1` was tested. Which inhibition did it give?
Its inhibition is 4.65%.

Which inhibition does the source give for `COC(=O)c1cc(-c2ccc(C)o2)nc2ccccc12` here?
The inhibition was 78% (active).

Which inhibition does the source give for `O=C(NCCN1CCCCC1)c1c(O)c2ccccc2[nH]c1=O` here?
Its inhibition is -2.32%.

`CCN1/C(=C/C=C/C=C/c2sc3ccccc3[n+]2CC)Sc2ccccc21` was tested. Which inhibition did it give?
The inhibition was 52.7% (active).

For `COc1ccc(CCN(C)CC(=O)Nc2cc(C)nc3ccccc23)cc1OC`, which inhibition is on record?
Its inhibition is 3.27%.

Which inhibition does the source give for `COc1cccc2cc(-c3ccccc3)c(=O)oc12` here?
Its inhibition is -3.48%.

Which inhibition does the source give for `NS(=O)(=O)c1cc2c(cc1Cl)NC(C1C[C@H]3C=C[C@@H]1C3)NS2(=O)=O` (stereo partly drawn) here?
Its inhibition is 0.4%.

For `N/C(=N\OS(=O)(=O)c1ccc2ccccc2c1)c1cccnc1`, which inhibition is on record?
The inhibition was 0.01%.

Which inhibition does the source give for `N#C/C(=C\c1ccc(O)c(O)c1)C(=O)NCCCc1ccccc1` here?
Its inhibition is 37.9%.

`CCCCc1oc2ccccc2c1C(=O)c1cc(I)c(OCCN(CC)CC)c(I)c1` was tested. Which inhibition did it give?
Its inhibition is -6.98%.

How did the inhibition turn out when `CCOc1ccc2nc(NC(=O)NC3CCCCC3)sc2c1` was run?
Its inhibition is -5.14%.

`Oc1ccccc1OCCOc1ccccc1OCCOc1ccccc1O` was tested. Which inhibition did it give?
Its inhibition is 8.26%.

How did the inhibition turn out when `COc1cccc(OC2OC3COC(C)(C)OC3C(O)C2NC(C)=O)c1` (stereo not drawn) was run?
The inhibition was -10.2%.

Which inhibition does the source give for `CCN(CCCCCN(C)C)Cc1cc2ccccc2o1` here?
Its inhibition is -7.75%.

With `COc1cc(C2C(C(C)=O)=C(O)C(=O)N2c2ccc(C)cc2)ccc1O` (stereo not drawn) as the compound, how does the inhibition read?
Its inhibition is -3.68%.

How did the inhibition turn out when `COc1cc(/C=C(\C#N)C(=O)N2CCc3ccccc32)ccc1O` was run?
The inhibition was 42.5%.

Which inhibition does the source give for `CSCCC(NC(=O)OC(C)(C)C)C(=O)Oc1ccc2c(=O)c(-c3ccc4c(c3)OCCO4)coc2c1` (stereo not drawn) here?
The inhibition was 67.4% (active).

Which inhibition does the source give for `COCCCN1C(=O)/C(=C\c2cccs2)C(C(=O)OC)=C1C` here?
The inhibition was 3.99%.

With `CC1(C)c2ccccc2N2CC(=O)N(CC(N)=O)C21C` (stereo not drawn) as the compound, how does the inhibition read?
Its inhibition is 4.18%.

For `O=C(/C=C/c1ccc2c(c1)OCO2)NCc1ccc(F)cc1`, which inhibition is on record?
The inhibition was -2.57%.

With `COc1ccc(C2=CC(=O)C=CC2=O)cc1` as the compound, how does the inhibition read?
The inhibition was 73.7% (active).

For `CCOc1ccc(CC2CCC(=O)NC2=O)cc1` (stereo not drawn), which inhibition is on record?
Its inhibition is 3.55%.

How did the inhibition turn out when `COc1cc(OC)c(C2C(C#N)=C(N)OC3=C2C(=O)CC(C)(C)C3)cc1OC` (stereo not drawn) was run?
Its inhibition is -0.37%.

Which inhibition does the source give for `CC(C)C12CN3CC(C(C)C)(CN(C1)C3c1ccccc1)C2O` (stereo not drawn) here?
Its inhibition is -10.6%.

`COc1ccc(OC)c(-n2c(Cn3c(-c4ccccn4)nc4ccccc43)n[nH]c2=S)c1` was tested. Which inhibition did it give?
The inhibition was -10.2%.

With `CC(=O)Nc1ccc(CN2CCN(C3CCCCC3)C(CCO)C2)cc1` (stereo not drawn) as the compound, how does the inhibition read?
The inhibition was -3.02%.

With `CC(=O)CCc1oc2ccccc2c1-c1ccccc1` as the compound, how does the inhibition read?
Its inhibition is -1.83%.

With `COc1cc(/C=C/C(=O)CC(=O)/C=C/c2ccc(O)c(OC)c2)ccc1O` as the compound, how does the inhibition read?
The inhibition was 50.4% (active).

How did the inhibition turn out when `Cc1nc(C)c(C)nc1C` was run?
The inhibition was -2.64%.

For `N/C(=N\OC(=O)/C=C/c1ccccc1)c1ccc(Br)cc1`, which inhibition is on record?
The inhibition was -13%.

How did the inhibition turn out when `O=C(/C=C/c1ccccc1)/C=C/c1ccccc1` was run?
Its inhibition is 88.9% (active).

How did the inhibition turn out when `Cc1ccc2c(c1)OC(=O)CC2c1ccccc1` (stereo not drawn) was run?
The inhibition was -5.39%.

How did the inhibition turn out when `CC(=O)N1CCN2C(=O)C1CCCC(=O)c1cc(C(C)C)ccc12` (stereo not drawn) was run?
The inhibition was 0.46%.
